Activity data for 16 compounds are collected here from PubChem BioAssay.

Assay [1] concerns the target Tumor necrosis factor receptor superfamily member 10B (Homo sapiens) (UniProt O14763). The assay can be described thus: caspase-8 TRAIL sensitization, hit retest, confirmation, cell-based, NB7+caspase-8, with/without TRAIL, luminescence panel (AID 651596). The note with it: NB7 neuroblastoma + caspase-8, TRAIL sensitization, luminescence viability, with TRAIL, mean of runs, at 10 µM, stronger effect = higher value.

Experiment in assay [2]: as above
Conditions: NB7 neuroblastoma + caspase-8, without TRAIL, luminescence viability, without TRAIL, mean of runs, at 10 µM; in the data active = activity above about 50%; inactive = the rest.

Sequence of Tumor necrosis factor receptor superfamily member 10B (Homo sapiens) (O14763 whole entry, looked up): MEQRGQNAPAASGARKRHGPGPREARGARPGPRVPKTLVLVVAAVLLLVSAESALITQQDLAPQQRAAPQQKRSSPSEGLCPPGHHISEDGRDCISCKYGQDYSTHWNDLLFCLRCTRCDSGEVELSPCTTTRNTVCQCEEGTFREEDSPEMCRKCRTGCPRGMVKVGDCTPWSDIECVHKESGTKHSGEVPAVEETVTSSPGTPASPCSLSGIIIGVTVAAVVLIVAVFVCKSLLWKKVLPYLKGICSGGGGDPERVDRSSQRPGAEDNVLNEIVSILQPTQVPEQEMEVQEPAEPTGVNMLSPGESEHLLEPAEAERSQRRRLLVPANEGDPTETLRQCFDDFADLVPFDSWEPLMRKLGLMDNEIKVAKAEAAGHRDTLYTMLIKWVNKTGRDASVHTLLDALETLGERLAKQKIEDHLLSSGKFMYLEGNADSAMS

As for `N#Cc1cc2c(nc1SCC(=O)Nc1nccs1)CCCCC2`, the activity worked out at 67.8% in assay [1] and 69.2% in assay [2].

Consider `C=CCNC(=S)N/N=C/c1ccc(C(F)(F)F)cc1`, for which the activity in assay [1] was found to be 18.5%; in assay [2], 8.22%.

For the compound `CCOc1cc(NC2CS(=O)(=O)CC2O)c(OCC)cc1NC(=O)c1ccccc1` (configuration not stated), the values for the activity in assay [1] and in assay [2] were -26.1% and -33.2%, respectively.

`O=C1N(c2ccccc2)CCN1c1ccccc1`: the activity in assay [1] was found to be 67.2%; in assay [2] it was 62.8%.

With `CCOC(=O)c1cn(-c2ccc(F)c(F)c2F)c2c(F)c(F)c(F)cc2c1=O`, the activity in assay [1] was 64%; in assay [2], 41.5%.

Turning to `COc1cccc2sc(N(CCCN(C)C)C(=O)c3ccc(S(=O)(=O)N4CCc5ccccc5C4)cc3)nc12`, the values for the activity in assay [1] and in assay [2] were 56.8% and 79%, respectively.

Regarding `CC(C)(C)c1ccc(/C=N/NC(=O)c2ccccn2)cc1`, the results for the activity in assay [1] and in assay [2] were 83.5% and 75%, respectively.

Regarding `CCC(C(=O)O/N=C(\N)c1ccc(C)cc1)c1ccccc1` (configuration not stated), the results for the activity in assay [1] and in assay [2] were 65.2% and 77.5%, respectively.

Consider `Cc1ccc(/C=N/NC(=O)c2nn(C)cc2Cl)cc1`, for which the activity is 62.2% in assay [1] and 36% in assay [2].

With `COc1ccc(Cn2c(SCc3ccc(C)cc3)nc3cc(OC)c(OC)cc3c2=N)cc1Cl`, the values for the activity in assay [1] and in assay [2] were 99% and 99.3%, respectively.

As to `COC(=O)CSc1nnc(NC(=O)/C=C\c2ccc3c(c2)OCO3)s1`, the activity in assay [1] is 49.5%; in assay [2] it was 66.2%.

`COc1ccc(-c2cc3ccccc3cn2)cc1`: the activity in assay [1] was 57.4%; in assay [2] it was 54.3%.

As to `CSc1nc(NCCN(C)C)c2sc3nc(-c4ccco4)c4c(c3c2n1)CCC4`, the figures for the activity in assay [1] and in assay [2] were 80.2% and 98.5%, respectively.

Consider `O=C(CSc1nnc(-c2ccccc2)o1)Nc1ccccc1F`, for which the activity amounted to 55.1% in assay [1] and 43.5% in assay [2].

Consider `CCCOc1ccc(-c2cn3ccccc3n2)cc1[N+](=O)[O-]`, for which the activity amounted to 57% in assay [1] and 52.1% in assay [2].

On to `Nc1nc(N)c2cc(Sc3ccc4ccccc4c3)ccc2n1`, for which the activity in assay [1] came out at 61%; in assay [2], 73.9%.
